Compounds with a hit are over-represented: about 8.3% of the library has one in this group of screens.
LASV entry inh – qHTS for Inhibitors of binding or entry into cells for Lassa Virus. Lassa virus pseudotype entry inhibition, cell reporter. Potency, µM (highest dose often 37.9 µM), usual class: inhibitors. hit rate 1.2% among 300,000; calls by dose curve; tested in HEK293 cells; also: nearly all actives have a fitted effect of over 50% in size
HCV inh – qHTS Assay for Inhibitors of Hepatitis C Virus (HCV). Huh7.5.1 HCVcc-Cre infection, luciferase reporter, 44 h. AID 651820, 2012. hit rate 3.4% among 340,000. Potency, µM (doses to about 41.8 µM), hits mostly inhibitors
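Reporter virus HCVcc-Cre (~0.5 moi) infects cells exposed to compound; seeding density 1,000 cells/well with 4 h settling beforehand. Luminescence, 15 sec read, taken 44 h post-infection following a 15 min RT substrate incubation.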
MARV entry inh – qHTS for inhibitors of binding or entry into cells for Marburg Virus. Marburg virus pseudotyped entry inhibition, cell reporter. Potency, µM (titrated, usually from 37.8 µM), most hits filed as inhibitors. hit rate 1.8% among 300,000. AID 540276, 2011; calls by dose curve; tested in HEK293 cells
Giardia FBPA inh – qHTS Assay for Inhibitors of Fructose-1,6-bisphosphate Aldolase from Giardia Lamblia | A8B2U2 | purified Giardia FBPA | Potency, µM (top dose mostly 59.6 µM), usual class: inhibitors | hit rate 0.71% among 290,000 | AID 2451, 2010; also: nearly all actives have a fitted effect of over 55% in size
Target sequence (A8B2U2 whole entry, looked up): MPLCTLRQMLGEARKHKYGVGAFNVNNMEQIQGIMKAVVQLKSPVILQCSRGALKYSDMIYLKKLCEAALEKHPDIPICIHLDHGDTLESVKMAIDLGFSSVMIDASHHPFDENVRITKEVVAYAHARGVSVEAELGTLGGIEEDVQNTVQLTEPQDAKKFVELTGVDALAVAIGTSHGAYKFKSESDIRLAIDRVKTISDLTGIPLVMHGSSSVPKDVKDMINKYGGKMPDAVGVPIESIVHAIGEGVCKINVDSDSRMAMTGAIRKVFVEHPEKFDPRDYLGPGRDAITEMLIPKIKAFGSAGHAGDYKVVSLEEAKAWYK
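40 nM FBPA preincubated 10 min at RT with compound (up to 57.5 uM final), then substrate plus GAPDH/TPI/NAD/arsenate coupling and diaphorase/resazurin added. Fluorescence read after 20 min at RT, 525/598 nm.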
FMDV inh – High Throughput Screening for Foot and Mouth Disease Virus Antivirals. Potency, µM (highest dose often 57.9 µM), actives largely listed as inhibitors. FMDV antiviral cell-based qHTS. AID 1159524, 2015. hit rate 1.2% among 410,000; calls by dose curve; tested in HEK293T cells; also: read-out not given here; nearly all actives have a fitted effect of over 45% in size
HCMV inh – qHTS Assay for inhibitors of the human cytomegalovirus (HCMV); HFF cells, HCMV-luciferase reporter, 72 h; active compounds read low; activity change, negative = inhibition, % at 57.5 µM; hit rate 4.5% among 410,000; AID 1259415, 2018; in the data active = activity change below about -60%; inconclusive = no clear call, values can overlap the other calls; inactive = above about -39%
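After 16 h attachment at 37C, HFF cells received test compound and HCMV-luciferase (1 PFU/cell); reporter luminescence read 72 h later, data normalized against buffer-only and known inhibitor Salinomycin.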
A number is an active result; – = inactive; ? = inconclusive; · = no result given; [ ] = another dose, or the depositor's remark. Unless noted, calls follow the shape of the dose curve; as a rule, active = well fitted curve in the direction sought with a large enough effect; inconclusive = small, poorly fitted or top-dose-only effect, or another doubt; inactive = no such curve, though single readings can be large; an effect the other way counts as inactive or inconclusive.

SMILES	LASV entry inh	HCV inh	MARV entry inh	Giardia FBPA inh	FMDV inh	HCMV inh
Cc1cc(C)nc(SCC(=O)Nc2ccc(N3CCOCC3)c(Cl)c2)n1	?	7.9µM	?	–	?	–
Cc1ccc(NC(=O)CN2C(=O)NC(Cc3c[nH]c4ccccc34)C2=O)cc1S(=O)(=O)N1CCCCC1 (stereo not drawn)	–	11µM	?	–	?	–
O=C(Nc1cc(C(F)(F)F)ccc1N1CCCCC1)c1ccco1	–	?	?	–	–	?
COc1ccccc1CN1CCC(n2cc(C(=O)N3CCCCC3)nn2)CC1	·	·	·	·	–	·
CCOc1ccccc1C(=O)Nc1cc(Cl)ccc1O	–	7.1µM	–	–	?	–
Cc1ccc(S(=O)(=O)N2CCCc3nc(-c4ccc(F)cc4)ccc32)cc1	·	·	·	·	·	–
COc1ccc2c(c1)-c1c(ssc1=S)C(C)(C)N2C(=O)CSC1=NCCS1	–	10µM	?	–	?	-80
O=C(Nc1cccc(C(=O)O)c1)Nc1ccc2c(c1)OCO2	0.316µM	–	?	–	?	–
Cc1ccc2cc(C#N)c(N3CCCN(C(=S)NCCCN(C)C)CC3)nc2c1	?	10µM	7.08µM	–	–	–
Cc1ccc2oc(=O)c3cc(C(=O)N(Cc4ccccc4)C(C)C)sc3c2c1	?	·	–	·	–	-105.3
COc1cc(C)c(CN2C[C@H](Sc3nc4ccccc4[nH]3)C[C@H]2C(=O)N(C)C)cc1C	·	·	·	·	–	·
CCOc1ccccc1CNC(=O)c1cc2c(=O)n(Cc3ccco3)ccc2nc1C	–	·	·	·	–	–
C/C(=N/Nc1nc(C)cc(-c2ccccc2)n1)c1ccco1	?	?	–	–	–	–
COc1cccc(NC(=O)/C(C#N)=C/c2c(C)n(Cc3ccccc3)c3ccccc23)c1	?	·	·	·	?	–
Cc1ccc(-n2c(=O)[nH]c3ncccc3c2=O)cc1	·	–	·	–	–	–
CCc1cc(=O)oc2c3c(cc(OCC(=O)NCc4cccnc4)c12)OC(C)(C)CC3	·	?	·	–	–	–
CN1CCN(C2=C(NS(=O)(=O)c3ccccc3)C(=O)c3ccccc3C2=O)CC1	·	–	·	?	–	·
C#C[C@]1(O)CC[C@H]2[C@@H]3CCC4=CC(=O)CC[C@]4(C)[C@H]3CC[C@@]21C	–	–[8.37 µM]	–	–	–	–
CSc1ccc(CN(C)C(=O)C2CCN(C(=O)Nc3ccccc3)CC2)cc1	·	10µM	·	·	?	–
COc1ccccc1CCNC(=O)c1cc(C2CC2)nc2c1cnn2C(C)C	?	8.9µM	?	·	–	–
CC(C)N(Cc1nc(-c2ccccc2)no1)C(=O)c1ccc(Cl)cc1	·	?	·	–	–	-89.3
COc1ccc(C(=O)CN(Cc2ccccc2)C2=NCCS2)cc1	–	–	?	–	–	–
Cc1cccc(OCCNC(=S)NC(=O)c2cncc(Br)c2)c1	–	–	–	–	–	–
CCC(C)(C)NC(=O)C(c1cccc(OC)c1OC)N(C(=O)CCC(=O)Nc1cc(C)on1)C(C)C (stereo not drawn)	–	–	–	–	–	-79
O=S(=O)(c1ccccc1)N1CCN(c2ccnc3cc(Cl)ccc23)CC1	?	?	?	–	25.1µM	?
SMILES	LASV entry inh	HCV inh	MARV entry inh	Giardia FBPA inh	FMDV inh	HCMV inh
CC(=O)c1ccc(NS(=O)(=O)c2ccc(-n3cccn3)cc2)cc1	–	·	·	·	–	–
COc1ccc(C(=O)C[n+]2cccc3cc(OC)ccc32)cc1	–	?	–	–	–	-66
CC1CCN(C(=O)Cn2cc(SCc3cccc(F)c3)c3ccccc32)CC1	?	·	·	·	–	–
COc1ccc(C(=O)NCCc2csc(-c3ccc(Cl)cc3)n2)c(OC)c1	–	·	·	·	?	–
CC1CCN(S(=O)(=O)c2ccc3nc(Nc4cccc(F)c4)ccc3c2)CC1	–	·	·	·	–	-102
CCc1ccccc1NC(=O)CSc1ncccc1C(=O)O	–	·	·	·	–	–
COCCN1C(=O)CCC1(C)c1nnnn1-c1c(C)cccc1C (stereo not drawn)	·	·	·	·	–	–
COc1cccc(CSc2nc3ccccc3cc2C=O)c1	?	–	?	–	–	-100
CC1c2ccccc2SC(CCCN(C)C)c2ccccc21 (stereo not drawn)	?	?	5.2µM	–	?	-61
NNC(=O)c1ccc(CSc2cccc3cccnc23)cc1	–	–	–	–	–	–
COc1cc(Cl)c(C)cc1NC(=O)CSc1ccc(C)cc1	–	?	–	–	–	–
O=C(CSc1c[nH]c2ccccc12)NC1CCCC1	·	–	·	–	–	–
COc1cc(NC(=O)C2CCN(S(=O)(=O)c3cccc4nonc34)CC2)cc(OC)c1	–	–	–	–	?	–
CNNC(=S)Nc1cccc(C(F)(F)F)c1	·	–	–	–	–	–
CCOC(=O)c1c2n(c3c(NCc4ccccc4)ncnc13)CCCC2	–	5.01µM	?	–	–	–
Cc1ccccc1C(=O)Nc1ccc(C(=O)OCc2cc(=O)n3nc(C4CC4)sc3n2)cc1	?	·	·	·	12.6µM	-81.0
Cc1nc(C)c(-c2ccc(SCC(=O)Nc3ccccc3)nn2)s1	–	?	–	·	?	?
NS(=O)(=O)c1ccc(N/N=C/c2ccc(O)c(O)c2O)c([N+](=O)[O-])c1	–	–	?	7.9µM	–	–
COc1ccc2c(c1)-c1c(ssc1=S)C(C)(C)N2S(=O)(=O)c1ccc(C)cc1	?	?	?	–	–	–
CC(=O)c1ccc(NC(=O)Nc2ccccc2)cc1	8.2µM	–	?	–	·	–
CCOc1ccccc1C(=O)Nc1cccc2cccnc12	–	11µM	?	–	–	?
CCOC(=O)c1c(CN(CC)CC)oc2cc(Br)c(O)cc12	·	10µM	–	–	–	–
O=C(COc1ccccc1Cl)NCC1(N2CCOCC2)CCCCC1	–	·	–	·	–	-100
COc1ccccc1C(=O)Nc1ccccc1OCc1cc(=O)n2cc(C)sc2n1	?	·	–	·	–	–
CCOC(=O)C1CCN(S(=O)(=O)c2c(Cl)ccc3nonc23)CC1	·	·	·	·	·	-113.0

Bioassay records from PubChem BioAssay.
